Source: PubChem BioAssay
Compounds with a hit are over-represented: about 3.7% of the library has one in this group of screens.
GALK inh: qHTS Assay for Inhibitors of Human Galactokinase (GALK): NCGC Sytravon Library Screen; 44,000 tested, under 10 active; recombinant GALK, Kinase-Glo ATP luminescence, 1 h; Potency, µM (highest dose often 57.5 µM), for inactives: at the top dose activity, negative = inhibition, most hits filed as inhibitors; AID 1347072, 2019; P51570;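 also: plate controls were full GALK reaction for no effect and reaction lacking GALK for full effect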
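Luminescent ATP-depletion readout (Kinase-Glo Plus) after 1 h room-temperature incubation of human GALK (5 nM) with galactose 100 µM and ATP 35 µM, pH 8.0 HEPES/Mg2+ buffer; compounds tested in qHTS format.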
B2AR arrestin ag: qHTS assay of beta-arrestin-biased ligands of beta2-adrenergic receptor: NCGC Sytravon Library Screen; Beta-2 adrenergic receptor (Homo sapiens), P07550; HTLA Tango cells, beta-arrestin recruitment, luciferase luminescence, 18 h; Potency, µM (highest dose often 46.1 µM), most hits filed as activators; 44,000 tested, under 10 active; AID 1347077, 2019;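 also: potency is read from the fitted curve at half-maximal effect; 0% = DMSO and full agonism = EC100 isoproterenol or metaproterenol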
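Tango cells (recombinant beta2-AR, beta-arrestin, tTA-driven luciferase), 1500/well in DMEM 1% FBS, treated 18 h at 37 °C with compounds up to 46 µM; luciferin mix added, luminescence read after 15 min; %activity curves fitted and curve-classed.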
GPR32 ag: qHTS for Agonists of Human Resolvin D1 Receptor DRV1; CHO-K1 GPR32 beta-arrestin PathHunter luminescence, 90 min; zero percent set by DMSO-only wells; actives 2.5% (n = 48,000); activation, % at 76.9 µM; Probable G-protein coupled receptor 32 (Homo sapiens), O75388;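 active = activation of at least 60% and not above a set upper limit, about 1 call in 100 departs from these limits; inconclusive = activation of 40% to 60%, or above that upper limit; inactive = activation under 40%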; also: 0% is about no effect
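Beta-arrestin recruitment read-out: luminescence from complemented beta-Gal in CHO-K1 GPR32 PathHunter cells, measured 1 h after detection reagent at ambient temperature following 90 min compound exposure at 37 °C; DMSO served as basal (EC0) control.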
PTAP-TSG101 blk: qHTS Validation Assay for Inhibitors of HIV-1 Budding by Blocking the Interaction of PTAP/TSG101: Sytravon Library Screen; Tumor susceptibility gene 101 protein (Homo sapiens), Q99816; Fluorescence polarization, FITC-PTAP peptide/Tsg101, 20 min; Potency, µM (highest dose often 115 µM), hits mostly inhibitors; 44,000 tested, under 10 active; AID 1347069, 2019; also: potency is read from the fitted curve at half-maximal effect; 0% is about no effect
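FITC-labeled PTAP peptide (50 nM final) binding to Tsg101 binding domain (10 uM final) read by fluorescence polarization after 20 min at r.t. in HEPES pH 7.5 buffer. Actives by CRC class, <25 µM.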
FH mod: Identification of activators of human fumarate hydratase by quantitative high-throughput screening; Fumarate hydratase, mitochondrial (Homo sapiens), P07954; FH coupled MDH/diaphorase resazurin fluorescence, 15 min; Potency, µM (series often up to 79.9 µM), for the others: top-dose activity change, negative = inhibition, most hits filed as inhibitors; actives 0.22% (n = 54,000); also: potency is read from the fitted curve at half-maximal effect; % is scaled to controls: 0 for no effect and ±100 for the full control effect; the screen sought activators but most active calls are inhibition curves; nearly all actives have a fitted effect of over 45% in size
NTMT1 inhibitor: Primary qHTS for Inhibitors of N-terminal methyltransferase 1 (NTMT1): MTaseGlo Assay; Potency, µM (series often up to 114 µM), inactives show at the highest dose activity change, negative = inhibition, usual class: inhibitors; NTMT1 MTase-Glo SAH luminescence, purified enzyme; AID 1645870, 2021; actives 2.5% (n = 59,000);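 also: potency is read from the fitted curve at half-maximal effect; plate controls were DMSO vehicle for no effect and no enzyme for full effect; nearly all actives have a fitted effect of over 65% in size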
Target sequence (Q9BV86 whole entry, looked up): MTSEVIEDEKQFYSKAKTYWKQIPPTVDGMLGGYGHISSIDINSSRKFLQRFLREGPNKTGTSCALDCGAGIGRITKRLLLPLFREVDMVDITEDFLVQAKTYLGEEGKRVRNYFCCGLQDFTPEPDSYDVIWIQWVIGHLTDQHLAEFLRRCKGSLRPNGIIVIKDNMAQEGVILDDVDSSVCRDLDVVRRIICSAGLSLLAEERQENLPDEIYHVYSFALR
Sfp qHTS opt: qHTS Assay for Inhibitos of Bacillus subtilis Sfp phosphopantetheinyl transferase (PPTase): Chemistry Optimization Followup. Potency, µM (highest dose often 114 µM), for the others: at the top dose activity change, negative = inhibition, most hits filed as inhibitors. AID 540350, 2011. purified Sfp PPTase enzyme activity, qHTS. shares compounds with NTMT1 inhibitor. actives 78% (n = 230)
Bsub HM489 growth: qHTS for Inhibitos of Bacillus subtilis Sfp phosphopantetheinyl transferase (PPTase): Chemistry Optimization Followup in B. Subtilis HM489 | actives 50% (n = 220) | shares compounds with NTMT1 inhibitor | B. subtilis HM489 (acpS-) growth, BacTiter-Glo, 5 h | Potency, µM (top dose mostly 114 µM), without a hit: top-dose activity change, negative = inhibition, most hits filed as inhibitors | AID 540353, 2011
Sfp gel opt: Gel-Based Assay for Inhibitos of Bacillus subtilis Sfp phosphopantetheinyl transferase (PPTase): Chemistry Optimization Followup | shares compounds with NTMT1 inhibitor | purified Sfp PPTase, gel-based product detection | Potency, µM (doses to about 250 µM), for inactives: at the highest dose activity change, negative = inhibition, actives largely listed as inhibitors | actives 54% (n = 220) | AID 540355, 2011
Sfp inh gel: qHTS Assay for Inhibitors of Bacillus subtilis Sfp phosphopantetheinyl transferase (PPTase): Gel Based Assay. shares compounds with NTMT1 inhibitor. purified Sfp PPTase, gel-based product detection. Potency, µM (top dose mostly 250 µM), for the others: at the highest dose activity change, negative = inhibition, actives largely listed as inhibitors. actives 90% (n = 45). AID 602362, 2012
Sfp SAR2: qHTS Assay for Inhibitors of Bacillus subtilis Sfp phosphopantetheinyl transferase (PPTase): SAR Round 2; actives 87% (n = 230); shares compounds with NTMT1 inhibitor; Potency, µM (doses to about 57.1 µM), without a hit: at the highest dose activity change, negative = inhibition, hits mostly inhibitors; purified Sfp enzyme, PPTase activity, qHTS
hGST A1-1 inh: qHTS Assay for Inhibitors of Bacillus subtilis Sfp phosphopantetheinyl transferase (PPTase): SAR in hGST A1-1; shares compounds with NTMT1 inhibitor; hGST A1-1 enzyme activity counter-screen, qHTS; Potency, µM (titrated, usually from 114 µM), for inactives: at the highest dose activity change, negative = inhibition, usual class: inhibitors; 55 tested, under 10 active; AID 602391, 2012
HSD17B4 inh: Extended Characterization of HPGD Inhibitors: Counterscreen Against HSD17b4 | shares compounds with NTMT1 inhibitor | purified HSD17B4, estradiol/NAD+, NADH fluorescence | Potency, µM (top dose mostly 57.1 µM), without a hit: at the highest dose activity change, negative = inhibition, most hits filed as inhibitors | actives 10% (n = 230) | AID 743187, 2013
ALDH1A1 counter: Extended Characterization of HPGD Inhibitors: Counterscreen Against ALDH1A1; shares compounds with NTMT1 inhibitor; recombinant ALDH1A1, NADH fluorescence, propionaldehyde/NAD+; Potency, µM (top dose mostly 57.1 µM), inactives show top-dose activity change, negative = inhibition, usual class: inhibitors; actives 93% (n = 230); AID 743195, 2013
Target sequence (P00352 whole entry, looked up): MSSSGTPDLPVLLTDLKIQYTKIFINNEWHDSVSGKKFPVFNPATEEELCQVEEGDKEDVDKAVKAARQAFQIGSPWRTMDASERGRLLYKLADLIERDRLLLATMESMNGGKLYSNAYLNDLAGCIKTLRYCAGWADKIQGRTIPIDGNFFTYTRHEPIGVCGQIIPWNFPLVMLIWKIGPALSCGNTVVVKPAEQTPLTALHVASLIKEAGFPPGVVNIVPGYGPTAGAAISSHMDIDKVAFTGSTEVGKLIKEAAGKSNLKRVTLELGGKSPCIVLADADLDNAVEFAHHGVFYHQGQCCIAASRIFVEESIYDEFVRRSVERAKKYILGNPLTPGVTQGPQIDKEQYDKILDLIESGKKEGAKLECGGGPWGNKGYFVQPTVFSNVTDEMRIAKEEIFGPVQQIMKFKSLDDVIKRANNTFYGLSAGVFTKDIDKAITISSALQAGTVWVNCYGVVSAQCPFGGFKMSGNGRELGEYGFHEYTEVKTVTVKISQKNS
NNMT inh: Counterscreen qHTS for Inhibitors of N-terminal methyltransferase 1 (NTMT1): NNMT MTaseGlo assay | Potency, µM (top dose mostly 57.1 µM), for the others: at the top dose activity, negative = inhibition, hits mostly inhibitors | AID 1645878, 2021 | shares compounds with NTMT1 inhibitor | NNMT MTase-Glo luminescence, SAH detection | actives 10% (n = 120)
* hit, by the source's call; ! = not confirmed by another sample; [ ] = another dose, or the depositor's remark. Unless noted, calls follow the shape of the dose curve; as a rule, active = well fitted curve in the direction sought with a large enough effect; inconclusive = small, poorly fitted or top-dose-only effect, or another doubt; inactive = no such curve, though single readings can be large; an effect the other way counts as inactive or inconclusive.

Results for CC(=O)N1CCN(C(=S)Nc2cc(C)ccn2)CC1 ?
NTMT1 inhibitor: inconclusive; Sfp qHTS opt: 33µM*; Bsub HM489 growth: inconclusive; Sfp gel opt: 13µM*; Sfp SAR2: 6.5µM*; HSD17B4 inh: -9%; ALDH1A1 counter: 12µM*

Results for CCOC(=O)c1cc(-c2ccccc2)n(CC(=O)NC(C)c2ccccc2)c1C (centres undefined) ?
GALK inh: 2%; B2AR arrestin ag: inactive; GPR32 ag: 43; PTAP-TSG101 blk: inactive; FH mod: 21%; NTMT1 inhibitor: 10%

How did O=C(Nc1ccccc1)c1ccc(Nc2nnc(-c3ccc(O)cc3)c3ccccc23)cc1 do in these assays?
FH mod: -5%; NTMT1 inhibitor: 7%[57.5 µM]; NNMT inh: inconclusive

What do the screens show for `O=C(O)c1ccc(O)c2ncc(N3CCCC3)cc12`?
NTMT1 inhibitor: 2%

How did Fc1ccc(-c2nc(-c3ccncc3)nc3ccccc23)cc1F do in these assays?
NTMT1 inhibitor: 6%

Results for Cc1cc(C)nc(/N=C(\NC#N)N2CCN(c3cccc(C(F)(F)F)c3)CC2)c1 ?
NTMT1 inhibitor: 3%; Sfp qHTS opt: inconclusive; Bsub HM489 growth: 42µM*; Sfp gel opt: inconclusive; Sfp SAR2: inconclusive; HSD17B4 inh: -9%; ALDH1A1 counter: 24µM*

Results for Cc1cc(C)nc(Nc2nnc(N3CCN(c4cccc(C(F)(F)F)c4)CC3)s2)c1 ?
NTMT1 inhibitor: 6%[57.5 µM]; Sfp qHTS opt: inconclusive; Bsub HM489 growth: 42µM*; Sfp gel opt: -20%; Sfp SAR2: 14µM*; HSD17B4 inh: -20%; ALDH1A1 counter: 22µM*

What do the screens show for `Nc1nc(OC(c2ccc(-c3cccc(F)c3)cc2)C(F)(F)F)cc(-c2ccc(C[C@@H](N)C(=O)O)cc2)n1` (some centres undefined)?
NTMT1 inhibitor: 5%

Results for Cc1cc(-c2nnc3n2CCCCCC3)c(C)n1-c1ccccc1 ?
NTMT1 inhibitor: 12%

What do the screens show for `Cc1ccnc(NC(=S)N2CCN(c3cccc(N(C)C)c3)CC2)c1`?
NTMT1 inhibitor: -25%; Sfp qHTS opt: 9.4µM*; Bsub HM489 growth: 37µM*; Sfp gel opt: 1.3µM*; Sfp inh gel: 8.5µM*; Sfp SAR2: 5.8µM*; hGST A1-1 inh: inconclusive; HSD17B4 inh: inconclusive; ALDH1A1 counter: 1.7µM*

How did C[C@H](NC(=O)/C(C#N)=C/c1ccc(O)c(O)c1)c1ccccc1 do in these assays?
GPR32 ag: -27; FH mod: inconclusive
